The target of assay [1] is Estrogen receptor (Homo sapiens) (UniProt P03372). The experiment in a line: qHTS assay for small molecule antagonists of estrogen receptor alpha signaling (AID 588513; active means well fitted curve in the direction sought with a large enough effect in the signal ratio, with a control signal flat, not every such curve was filed as active; the % refers to the signal ratio; further: on the % scale 0 is the no-effect control and ±100 the full control effect). In short, it runs like this:
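ER-alpha-UAS-bla GripTite HEK 293 cells in medium with 2% charcoal/dextran-treated FBS were preincubated 4 h at 37 C, dosed with compound (1:2 titration), stimulated with 0.5nM 17-beta-estradiol for 18 h, then read by CCF4 beta-lactamase fluorescence.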

Assay [2] shares this target. Put plainly: qHTS assay for small molecule agonists of estrogen receptor alpha signaling (AID 588514).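 Further: 0% = vehicle only and 100% = reference agonist; nearly all actives have a fitted effect of over 70% in size.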 In short, it runs like this:
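EC50 and efficacy came from Hill fits of beta-lactamase reporter signal (CCF4 dye, 2 h at room temperature) scaled between DMSO and 20 nM 17-beta-estradiol. Agonist mode: HEK293 ER-alpha-UAS-bla cells in charcoal/dextran-stripped serum medium, 18 h compound exposure at 37 C.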
In general terms: Quantitative high-throughput screening tests each substance at several concentrations.

Assay [3] is described as follows: qHTS assay for small molecule agonists of the antioxidant response element (ARE) signaling pathway (AID 651741; active means well fitted activation curve with a large enough effect in the signal ratio; the % refers to the signal ratio; further: potency means the concentration at half of the fitted maximal effect; on activation: % of control where 0% means no effect). In short, it runs like this:
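Stably integrated ARE-beta-lactamase reporter HepG2 cells; 16 h compound incubation, 37 C; LiveBLAzer FRET substrate 2 h at room temperature; fluorescence intensity.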

For assay [4], the target named is Bile acid receptor (Homo sapiens) (UniProt Q96RI1). The experiment in a line: qHTS assay for small molecule antagonists of farnesoid X receptor signaling (AID 588526). Further: on the % scale 0 is the no-effect control and ±100 the full control effect. In short, it runs like this:
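Antagonist mode: titrated compounds tested against chenodeoxycholic acid stimulation (normalized to 50 uM CDCA and DMSO) in GeneBLAzer HEK293T cells for 16 h. Beta-lactamase read by CCF4 fluorescence; IC50 from Hill fits.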

Assay [5] addresses Glucocorticoid receptor (Homo sapiens) (UniProt P04150). Put plainly: qHTS assay for small molecule agonists of glucocorticoid receptor signaling (AID 588532; active means well fitted curve in the direction sought with a large enough effect in the signal ratio, with a control signal flat; the % refers to the signal ratio;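 further: 100% = dexamethasone at 0.1 µM and 0% = DMSO only wells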). The note with it: HeLa MMTV-bla, beta-lactamase ratio, agonist, 18 h; active compounds read high; percent of dexamethasone control, DMSO zero. Summed up:
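Cells were plated and rested 3-5 h at 37 C, compounds were added in titration and incubated 18 h, then CCF4 substrate was loaded for 2 h at RT before reading blue/green fluorescence. EC50 came from Hill-equation fitting.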

Assay [6] deals with Thyroid hormone receptor beta (Homo sapiens) (UniProt P10828). The experiment in a line: qHTS assay for small molecule antagonists of thyroid hormone receptor beta signaling (AID 588547; active means well fitted inhibition curve with a large enough effect in the signal ratio, with a control signal flat, not every such curve was filed as active; the % refers to the signal ratio;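 further: cells stimulated with 0.4 nM T3 agonist during compound exposure; series mostly up to about 77 µM; on the % scale 0 is the no-effect control and ±100 the full control effect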). The following applies: TR-UAS-bla HEK293, beta-lactamase ratio, antagonist mode, 18 h. In short, it runs like this: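 TR-UAS-bla GripTite HEK293 cells in 2% charcoal/dextran FBS medium; compounds 0.59 nM to 92 uM with T3 at 0.4nM final, 18 h at 37 C. Beta-lactamase read by CCF4 fluorescence (460/530 nm); Hill fits gave IC50 and efficacy.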

The target of assay [7] is Androgen receptor (Homo sapiens) (UniProt P10275). Put plainly: qHTS assay for small molecule agonists of androgen receptor signaling (AID 588515; active means well fitted curve in the direction sought with a large enough effect in the signal ratio, with a control signal flat; the % refers to the signal ratio; further: on the % scale 0 is the no-effect control and ±100 the full control effect). The note with it: AR-UAS-bla HEK293, beta-lactamase ratio, agonist 16 h; activation: active compounds read high. Summed up:
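Stimulation of an AR-responsive β-lactamase reporter in GripTite HEK293 cells was measured after 16 h compound exposure at 37 °C, via CCF4 fluorescence after 2 h RT. EC50 from Hill fits, normalized to R1881 at 30 nM.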

For assay [8] the target is unchanged. The experiment in a line: qHTS assay for small molecule antagonists of androgen receptor signaling (AID 588516; active means well fitted curve in the direction sought with a large enough effect in the signal ratio, with a control signal flat, not every such curve was filed as active; the % refers to the signal ratio; further: on the % scale 0 is the no-effect control and ±100 the full control effect). In short, it runs like this: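 AR-UAS-bla-GripTite HEK 293 cells (2000/well, 5 h at 37 C) received compound titrations, then R1881 at 10 nM final; after 16 h at 37 C, CCF4 dye 2 h RT, beta-lactamase fluorescence read; IC50 from Hill fits.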
The target of assay [9] is Glucocorticoid receptor (Homo sapiens) (UniProt P04150). Put plainly: qHTS assay for small molecule antagonists of glucocorticoid receptor signaling (AID 588533; active means well fitted inhibition curve with a large enough effect in the signal ratio, with a control signal flat, not every such curve was filed as active; the % refers to the signal ratio). In short, it runs like this:
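Antagonist-mode qHTS: compound titrations added to GRE-bla HeLa cells, then dexamethasone 2 nM final; 18 h, 37 C. CCF4 FRET fluorescence normalized to dexamethasone and DMSO; IC50 from Hill fit.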

For assay [10], the target named is Peroxisome proliferator-activated receptor delta (Homo sapiens) (UniProt Q03181). Put plainly: qHTS assay for small molecule antagonists of peroxisome proliferator-activated receptor delta signaling (AID 588535; active means well fitted inhibition curve with a large enough effect in the signal ratio, with a control signal flat, not every such curve was filed as active; the % refers to the signal ratio). In short, it runs like this: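 Fluorescence from CCF4-loaded GeneBLAzer PPAR-delta-UAS-bla HEK293T cells (2 hrs RT loading) quantified reporter inhibition after an 18 hr, 37 C compound exposure across a titration.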

Results filed as inconclusive are left out. A number with no mark means an inactive call. Calls of active or inactive are those of the source. Unless noted, the call rests on the fitted dose curve.

Sequence of Estrogen receptor (Homo sapiens) (P03372 whole entry, looked up): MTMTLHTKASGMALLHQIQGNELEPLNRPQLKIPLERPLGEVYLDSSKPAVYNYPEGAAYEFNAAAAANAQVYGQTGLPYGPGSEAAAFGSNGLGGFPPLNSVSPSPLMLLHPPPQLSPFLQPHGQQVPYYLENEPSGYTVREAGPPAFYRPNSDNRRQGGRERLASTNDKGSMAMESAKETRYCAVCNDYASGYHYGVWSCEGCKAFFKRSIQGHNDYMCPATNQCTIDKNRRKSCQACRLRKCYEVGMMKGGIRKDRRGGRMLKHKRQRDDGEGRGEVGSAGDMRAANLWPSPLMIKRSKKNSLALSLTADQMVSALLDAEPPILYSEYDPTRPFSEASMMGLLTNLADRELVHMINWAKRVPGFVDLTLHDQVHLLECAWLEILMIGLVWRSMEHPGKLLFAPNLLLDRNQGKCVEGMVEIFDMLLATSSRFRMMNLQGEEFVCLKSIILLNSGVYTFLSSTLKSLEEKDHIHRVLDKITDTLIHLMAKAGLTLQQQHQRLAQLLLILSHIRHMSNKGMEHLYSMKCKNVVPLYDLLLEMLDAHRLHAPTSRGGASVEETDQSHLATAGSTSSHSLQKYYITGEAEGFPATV
Sequence of Bile acid receptor (Homo sapiens) (Q96RI1 whole entry, looked up): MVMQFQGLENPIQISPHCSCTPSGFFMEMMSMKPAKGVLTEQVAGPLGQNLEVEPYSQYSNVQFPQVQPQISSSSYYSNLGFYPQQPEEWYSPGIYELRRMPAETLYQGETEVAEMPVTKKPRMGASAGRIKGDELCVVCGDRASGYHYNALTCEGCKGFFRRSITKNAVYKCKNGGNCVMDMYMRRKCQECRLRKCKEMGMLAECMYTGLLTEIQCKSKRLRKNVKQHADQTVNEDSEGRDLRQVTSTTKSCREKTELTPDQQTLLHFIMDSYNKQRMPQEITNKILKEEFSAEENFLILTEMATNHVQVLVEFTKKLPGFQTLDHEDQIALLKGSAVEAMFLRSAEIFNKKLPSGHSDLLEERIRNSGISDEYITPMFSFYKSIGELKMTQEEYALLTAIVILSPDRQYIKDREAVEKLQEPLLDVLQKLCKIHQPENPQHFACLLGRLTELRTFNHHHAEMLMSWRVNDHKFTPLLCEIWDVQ
Sequence of Androgen receptor (Homo sapiens) (P10275 whole entry, looked up): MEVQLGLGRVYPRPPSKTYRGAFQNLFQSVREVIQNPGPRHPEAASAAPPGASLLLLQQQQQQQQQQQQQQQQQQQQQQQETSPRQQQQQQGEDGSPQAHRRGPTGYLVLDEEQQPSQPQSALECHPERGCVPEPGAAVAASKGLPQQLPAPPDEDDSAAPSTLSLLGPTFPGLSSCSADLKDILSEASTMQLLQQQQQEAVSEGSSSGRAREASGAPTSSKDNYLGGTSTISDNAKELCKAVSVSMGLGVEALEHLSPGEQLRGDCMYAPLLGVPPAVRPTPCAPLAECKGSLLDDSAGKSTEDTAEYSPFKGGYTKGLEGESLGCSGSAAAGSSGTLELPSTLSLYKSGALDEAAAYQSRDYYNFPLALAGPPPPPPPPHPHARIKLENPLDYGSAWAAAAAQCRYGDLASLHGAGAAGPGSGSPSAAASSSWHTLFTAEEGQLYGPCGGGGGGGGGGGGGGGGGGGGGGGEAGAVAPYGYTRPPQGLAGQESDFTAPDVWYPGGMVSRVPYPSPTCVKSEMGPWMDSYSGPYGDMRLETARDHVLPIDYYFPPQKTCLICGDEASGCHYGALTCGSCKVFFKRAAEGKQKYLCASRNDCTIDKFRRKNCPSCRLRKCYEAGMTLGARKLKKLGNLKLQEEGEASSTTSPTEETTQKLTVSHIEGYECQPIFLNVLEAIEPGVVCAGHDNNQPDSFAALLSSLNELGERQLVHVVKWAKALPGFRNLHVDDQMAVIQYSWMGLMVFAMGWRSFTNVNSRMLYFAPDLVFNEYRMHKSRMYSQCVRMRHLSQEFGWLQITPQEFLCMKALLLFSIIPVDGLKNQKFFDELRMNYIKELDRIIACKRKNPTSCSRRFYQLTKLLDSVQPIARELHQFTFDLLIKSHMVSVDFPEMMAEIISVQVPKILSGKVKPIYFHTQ
Sequence of Thyroid hormone receptor beta (Homo sapiens) (P10828 whole entry, looked up): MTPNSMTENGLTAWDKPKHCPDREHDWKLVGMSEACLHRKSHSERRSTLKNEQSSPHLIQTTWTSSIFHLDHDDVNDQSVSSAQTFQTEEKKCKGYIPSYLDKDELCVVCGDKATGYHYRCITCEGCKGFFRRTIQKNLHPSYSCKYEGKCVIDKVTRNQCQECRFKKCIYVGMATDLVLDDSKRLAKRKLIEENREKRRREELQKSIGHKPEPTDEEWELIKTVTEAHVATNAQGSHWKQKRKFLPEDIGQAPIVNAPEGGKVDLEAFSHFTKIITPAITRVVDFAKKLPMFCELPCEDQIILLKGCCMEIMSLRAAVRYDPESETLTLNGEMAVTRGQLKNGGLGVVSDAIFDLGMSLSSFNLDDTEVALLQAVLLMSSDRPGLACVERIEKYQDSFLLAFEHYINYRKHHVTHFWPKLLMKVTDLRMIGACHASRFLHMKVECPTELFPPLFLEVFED
Sequence of Glucocorticoid receptor (Homo sapiens) (P04150 whole entry, looked up): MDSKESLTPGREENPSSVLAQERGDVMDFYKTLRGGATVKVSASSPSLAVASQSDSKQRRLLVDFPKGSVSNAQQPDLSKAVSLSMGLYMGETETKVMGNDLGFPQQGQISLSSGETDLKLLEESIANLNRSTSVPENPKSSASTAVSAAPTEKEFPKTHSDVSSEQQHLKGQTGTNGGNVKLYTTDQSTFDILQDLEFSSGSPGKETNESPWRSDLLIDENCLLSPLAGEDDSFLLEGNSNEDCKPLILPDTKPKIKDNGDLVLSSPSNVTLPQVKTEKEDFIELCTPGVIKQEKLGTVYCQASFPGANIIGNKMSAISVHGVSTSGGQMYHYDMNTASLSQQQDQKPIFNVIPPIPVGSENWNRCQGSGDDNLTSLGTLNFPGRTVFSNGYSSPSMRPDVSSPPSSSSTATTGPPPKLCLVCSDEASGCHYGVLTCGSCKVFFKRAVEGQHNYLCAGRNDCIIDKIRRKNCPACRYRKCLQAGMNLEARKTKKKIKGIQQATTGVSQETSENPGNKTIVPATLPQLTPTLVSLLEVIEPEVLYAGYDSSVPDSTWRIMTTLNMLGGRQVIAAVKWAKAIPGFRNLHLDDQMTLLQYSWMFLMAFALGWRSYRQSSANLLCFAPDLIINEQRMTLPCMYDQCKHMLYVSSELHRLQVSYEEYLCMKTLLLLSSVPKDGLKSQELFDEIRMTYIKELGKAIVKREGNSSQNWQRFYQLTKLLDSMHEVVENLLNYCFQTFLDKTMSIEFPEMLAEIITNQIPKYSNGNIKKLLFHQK
Sequence of Peroxisome proliferator-activated receptor delta (Homo sapiens) (Q03181 whole entry, looked up): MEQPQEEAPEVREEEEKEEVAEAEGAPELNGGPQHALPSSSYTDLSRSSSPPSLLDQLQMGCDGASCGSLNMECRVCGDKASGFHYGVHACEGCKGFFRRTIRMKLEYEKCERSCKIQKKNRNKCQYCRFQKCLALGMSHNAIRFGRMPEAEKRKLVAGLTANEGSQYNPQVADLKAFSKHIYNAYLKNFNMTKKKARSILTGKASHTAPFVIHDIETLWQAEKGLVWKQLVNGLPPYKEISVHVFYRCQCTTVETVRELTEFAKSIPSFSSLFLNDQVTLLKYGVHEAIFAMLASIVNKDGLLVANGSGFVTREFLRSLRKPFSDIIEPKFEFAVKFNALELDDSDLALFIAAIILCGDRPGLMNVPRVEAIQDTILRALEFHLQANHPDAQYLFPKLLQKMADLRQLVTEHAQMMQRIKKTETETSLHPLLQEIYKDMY

`CCOC(=O)CCCCCCCCC(=O)OCC`: the Potency result in assay [1], in assay [2] and in [3] was “inactive” in each case.
Take `COc1ccc(OC)c(OC)c1`: the Potency result in [1], in [4] and in assay [3] was “inactive” throughout. For the same compound, in assay [5], the activation is 0.211%. In addition, the activity change % (negative = inhibition) in assay [6] is 7.13%.
Regarding `c1ccc2cc3c(ccc4ccccc43)cc2c1`, the Potency entry in assay [1] and in assay [4] was “inactive” each time.
On to `CCCCCCCCCCCCCCCCN(C)C`, for which the Potency result in assay [1], in assay [9], in assay [10] and in assay [3] was “inactive” in each case. For the same compound, the activation in assay [7] was 8.77%; in assay [5] it was -11.7%. Besides, the call in [8] was inactive.
On to `CCOC(=O)COc1cc(-n2ncc(C(F)(F)F)c(C)c2=O)c(F)cc1Cl`, for which the Potency result in assay [1] and in assay [10] was “inactive” throughout. The activation was -1.68% in [7] and 13.3% in [5].
For the compound `Nc1cc(Cl)nc(C(=O)O)c1Cl`, the Potency entry in [1], in assay [4], in [9], in assay [10] and in assay [3] was “inactive” in each case. The activation in assay [7] was 6.83%; in [5] it was -6.13%. Besides, in [8], the call was inactive. In addition, in assay [6], the activity change % (negative = inhibition) was 12%.
Regarding `Cn1sccc1=O`, the Potency entry in [1], in assay [4], in assay [9] and in assay [10] was “inactive” in each case. Besides, the activation in assay [5] is 2.87%. The activity change % (negative = inhibition) in assay [6] is -11.2%.
Regarding `CCOC(=O)c1ccccc1C`, the Potency entry in [1], in assay [4], in assay [9] and in assay [3] was “inactive” throughout. In addition, the activation in assay [5] was 10.9%. Further, the activity change % (negative = inhibition) in assay [6] is -2.99%.
For the compound `O=S(=O)(O)c1cc(S(=O)(=O)O)c2c(N=Nc3ccccc3)c(O)ccc2c1`, the Potency entry in [1], in [4], in assay [9], in assay [10] and in assay [3] was “inactive” each time. Further, the activity change % (negative = inhibition) in assay [6] is -8.36%.
As to `CC(C)c1ccc(C(C)C)cc1`, the Potency entry in assay [1], in [4], in assay [9] and in assay [3] was “inactive” in each case. In addition, in [5], the activation was 1.07%.
As to `COC(=O)c1ccc(C(=O)OC)cc1`, the Potency entry in [1], in assay [2] and in [3] was “inactive” in each case.
Regarding `C[N+](C)(C)CC(O)CCl` (centres undefined), the Potency entry in assay [1], in assay [9] and in [10] was “inactive” each time. Besides, in assay [5], the activation is -7.46%.
As to `CCC(=O)C1C(=O)CC(C(=O)O)CC1=O` (centres undefined), the Potency entry in assay [1] and in [4] was “inactive” throughout. Moreover, the activation in assay [7] was -3.36%; in [5], 6.99%.
Consider `CC(C)(C)c1n[nH]c(=O)n(N)c1=O`, for which the Potency entry in [1], in [4], in assay [9], in assay [10] and in assay [3] was “inactive” each time. Moreover, the values for the activation in [7] and in assay [5] were 8.74% and 14.6%, respectively. Further, the compound was called inactive in assay [8]. In assay [6], the activity change % (negative = inhibition) is 0.427%.
Turning to `Oc1ccc2ccccc2c1N=Nc1ccccc1`, the Potency entry in assay [1] and in assay [4] was “inactive” in each case. Further, the Potency in [3] was 3.06 µM (active).
`CC(=O)OC1CCC(C(C)(C)C)CC1` (centres undefined): the Potency result in assay [1], in assay [9], in [10] and in assay [3] was “inactive” in each case. Besides, the activation was 3% in assay [7] and -9.53% in assay [5]. In addition, in assay [8], the compound was called inactive. In addition, the activity change % (negative = inhibition) in assay [6] was 5.89%.
In the case of `NCCCCCCCCCCC(=O)O`, the Potency result in assay [1], in [4], in assay [9], in [10] and in [3] was “inactive” each time. In assay [7], the activation is 0.655%. Moreover, in [8], the compound was called inactive.
In the case of `CCCCOC(=O)c1ccccc1`, the Potency result in assay [1], in [9], in assay [10] and in assay [3] was “inactive” in each case. Further, the activation in assay [7] was 0.383%; in assay [5] it was -8.22%. In addition, the compound was classed as inactive in assay [8].
On to `CC(C)(C)c1ccc(O)c(C(C)(C)C)c1`, for which the Potency entry in assay [1], in assay [4] and in [9] was “inactive” each time. Moreover, the activation in [5] is -9.25%. Besides, the activity change % (negative = inhibition) in [6] was 5.44%.
On to `CC(C)c1cccc(C(C)C)c1`, for which the Potency entry in assay [1], in assay [4], in assay [10] and in assay [3] was “inactive” throughout. Also, the activation in assay [5] is -12.5%. Moreover, in assay [6], the activity change % (negative = inhibition) is -5.42%.
As to `CCCCOCC(C)OCC(C)O` (centres undefined), the Potency result in [1], in assay [4] and in [10] was “inactive” each time. Further, the activity change % (negative = inhibition) in [6] was -10.2%.
With `CCCCCCCCCCCCCCO`, the Potency result in assay [1], in assay [2] and in assay [3] was “inactive” each time.
Consider `COC(=O)c1cccc(C(=O)OC)c1`, for which the Potency result in assay [1] is “inactive”. Moreover, in [7], the activation was -4.83%. In addition, the outcome in assay [8] was inactive. Further, in assay [6], the activity change % (negative = inhibition) was 1.41%.
For `CCCCCCCCCc1ccccc1`, the Potency result in assay [1], in assay [4] and in assay [9] was “inactive” in each case. In addition, the activation in assay [7] was 1.05%; in [5], -4.94%. Besides, in assay [8], the compound was called inactive.
Take `CCCCOCCOCCOC(=O)CCCCC(=O)OCCOCCOCCCC`: the Potency result in [1], in assay [4], in [9] and in assay [10] was “inactive” each time. Further, in [5], the activation is -7.36%. Moreover, the activity change % (negative = inhibition) in [6] was -12.6%.
Consider `CCCC/C=C\CCCCCCCCO`, for which the Potency entry in [1], in assay [4] and in assay [3] was “inactive” in each case. For the same compound, the activation in assay [7] is 1.62%. Moreover, in assay [8], the result was inactive.
Regarding `CC(Cl)(Cl)C(=O)OCCOc1cc(Cl)c(Cl)cc1Cl`, the Potency entry in assay [1], in [4], in assay [9] and in assay [10] was “inactive” in each case. For the same compound, the activation in [7] is 2.7%; in assay [5] it was -10.3%. Besides, the compound was classed as inactive in [8].
Regarding `CC1(C)[C@@H](C=C(Cl)Cl)[C@@H]1C(=O)OCc1cccc(Oc2ccccc2)c1`, the Potency entry in [1], in assay [9] and in [10] was “inactive” each time. Moreover, the activation in assay [7] is -22.2%. Further, in [8], the call was inactive. The activity change % (negative = inhibition) in [6] was 5.01%.
As for `CCOC(=O)C1=NN(c2ccc(Cl)cc2Cl)C(C)(C(=O)OCC)C1` (centres undefined), the Potency entry in assay [1], in [9] and in assay [3] was “inactive” each time. Further, the figures for the activation in assay [7] and in assay [5] were -14.3% and -2.41%, respectively. Besides, the compound was classed as inactive in [8].
As for `COC(=O)c1cccc(C)c1S(=O)(=O)NC(=O)Nc1nc(OCC(F)(F)F)nc(N(C)C)n1`, the Potency entry in assay [1], in [4], in assay [9] and in assay [3] was “inactive” each time. Further, the activation in assay [7] was 3.18%; in [5] it was -2.8%. In addition, the result in assay [8] was inactive. In addition, the activity change % (negative = inhibition) in assay [6] is 11.3%.

(Values after PubChem BioAssay (NCATS).)
